Screening data (PubChem)
SARS PLP yeast: blocks SARS-CoV papain-like protease in a yeast assay; S. cerevisiae expressing SARS-CoV PLpro, growth rescue; Potency, µM (titrated, usually from 32.9 µM), without a hit: top-dose activity, positive = growth rescue, most hits filed as activators; hit rate 0.19% among 330,000; calls by dose curve; further: 0% is about no effect; nearly all actives have a fitted effect of over 55% in size
Sm TGR block: S. mansoni TGR enzyme inhibition | Potency, µM (top dose mostly 114 µM), inactives show top-dose activity change, negative = inhibition, usual class: inhibitors | Q962Y6 | purified TGR, DTNB reduction, TNB absorbance 405 nm | hit rate 3% among 360,000 | AID 485364; further: on the % scale 0 is the no-effect control and ±100 the full control effect; nearly all actives have a fitted effect of over 60% in size
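First, TGR (20 nM dispensed) and NADPH were mixed with compound. Second, a 15 min room-temperature incubation followed. Third, further NADPH and then DTNB were added to start the reaction. Finally, TNB absorbance was monitored kinetically.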
AmpC inh no detg: blocks E. coli AmpC beta-lactamase in detergent-free assay | AID 485341 | AmpC nitrocefin hydrolysis, absorbance 480 nm, 0.0001% Triton | hit rate 0.52% among 330,000 | P00811 | Potency, µM (titrated, usually from 57.1 µM), inactives show at the top dose activity change, negative = inhibition, usual class: inhibitors;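 further: plate controls were no compound for no effect and no enzyme for full effect; nearly all actives have a fitted effect of over 20% in size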
Target sequence (P00811 whole entry, looked up): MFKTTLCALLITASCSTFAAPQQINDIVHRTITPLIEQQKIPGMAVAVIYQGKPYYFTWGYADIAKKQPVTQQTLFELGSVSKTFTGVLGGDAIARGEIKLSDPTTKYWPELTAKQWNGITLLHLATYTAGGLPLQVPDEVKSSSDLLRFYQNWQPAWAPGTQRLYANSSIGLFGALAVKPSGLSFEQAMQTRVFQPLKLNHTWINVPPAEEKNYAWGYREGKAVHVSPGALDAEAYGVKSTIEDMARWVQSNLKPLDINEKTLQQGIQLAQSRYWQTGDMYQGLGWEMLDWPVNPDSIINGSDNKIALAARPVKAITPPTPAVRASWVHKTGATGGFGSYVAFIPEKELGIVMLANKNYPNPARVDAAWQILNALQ
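AmpC (5.3 nM in the dispensed reagent) in 20 mM phosphate pH 7.0 with 0.01% (detergent screen) or 0.0001% Triton X-100 was preincubated with compounds for 15 min at room temperature. Nitrocefin was then added from an 800 uM solution, and hydrolysis was followed at 480 nm.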
RE007 growth inh: less growth of the S. pombe RE007 Vpr strain; S. pombe RE007 Vpr strain, BacTiter-Glo ATP luminescence, 24 h; Potency, µM (titrated, usually from 92.2 µM), for inactives: at the highest dose activity change, negative = less growth, usual class: inhibitors; hit rate 0.21% among 360,000; AID 651644; active means well fitted falling curve with a large enough effect; inconclusive means small, poorly fitted or top-dose-only effect; inactive means no such curve, though single readings can be large or run the other way; further: on the % scale 0 is the no-effect control and ±100 the full control effect; nearly all actives have a fitted effect of over 50% in size
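Fission yeast RE007 carrying one integrated HIV-1 vpr copy, seeded at OD 0.01 in PMG+AL medium with 23 nL pinned compound. Grown 24 h at 30 degrees; viability read by BacTiter-Glo luminescence after 5 min.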
TbPYK inhibitor: blocks Trypanosoma brucei pyruvate kinase; Q57TT1; TbPYK enzyme, Kinase-Glo Plus ATP luminescence, 45 min; Potency, µM (titrated, usually from 76.8 µM), for the others: at the top dose activity, negative = inhibition, usual class: inhibitors; hit rate 0.12% among 410,000; AID 624173; further: on the % scale 0 is the no-effect control and ±100 the full control effect; nearly all actives have a fitted effect of over 50% in size
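T. brucei PYK with substrate was exposed to pin-transferred compounds across a concentration series, then started with 130 uM ADP (final). After 45 min at room temperature, Kinase-Glo Plus luminescence was read, normalized and curve-fitted.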
AmpC detergent: blocks E. coli AmpC beta-lactamase in detergent assay; AmpC hydrolysis of nitrocefin, absorbance 480 nm, 0.01% Triton; Potency, µM (highest dose often 114 µM), without a hit: at the highest dose activity change, negative = inhibition, most hits filed as inhibitors; hit rate 0.041% among 370,000;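 further: 0% = no-compound wells and -100% = no-enzyme wells; nearly all actives have a fitted effect of over 25% in size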
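20 mM phosphate pH 7.0 + 0.01% (detergent screen) or 0.0001% Triton X-100; 5.3 nM AmpC reagent; cpd preinc 15 min RT; nitrocefin (800 uM stock) to start; A480 q20 s × 4 min; Activity was normalised to no-enzyme and no-compound control wells.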
The depositor's hits bear a star; ? = inconclusive; . = no result shown; [ ] = another dose, or the depositor's remark. Hits are enriched below; roughly 3.3% of the tested compounds scored in any of these assays. Unless noted, the call rests on the fitted dose curve; in most records, active means well fitted curve in the direction sought with a large enough effect; inconclusive means small, poorly fitted or top-dose-only effect, or another doubt; inactive means no such curve, though single readings can be large; an effect the other way counts as inactive or inconclusive. Potency means the concentration at half of the fitted maximal effect.

SMILES	SARS PLP yeast	Sm TGR block	AmpC inh no detg	RE007 growth inh	TbPYK inhibitor	AmpC detergent
Cc1ccc(O)c(CP(=O)(c2ccccc2)c2ccccc2)c1	-5%	8%	-30%	10%	0%	-8%
COc1ccc(-n2nc3c(c2NC(=O)C(C)Cl)CSC3)cc1 (stereo not given)	-7%	-24%	-33%	4%	-14%	-12%
CCOc1ccc2[nH]c(=O)c(C(c3nnnn3Cc3ccco3)N3CCCC(C)C3)cc2c1 (stereo not given)	2%	11µM*	-1%	-6%	-22%	?
O=C(N/N=C/c1ccc(-c2ccccc2[N+](=O)[O-])o1)c1cncc(Br)c1	-26%	-14%	-54%	16%	-15%	-5%
Cn1cccc1CC(=O)N/N=C/c1ccc(C(C)(C)C)cc1	-2%	?	-30%	-19%	-14%	-3%
COc1ccc(OCC(=O)N/N=C/c2cccn2-c2cccc(C(=O)O)c2)cc1	-1%	-20%	-7%	-11%	3%	-25%
CCOC(=O)c1ccccc1NC(=O)N1CCn2c(C)ccc2C1CC (stereo not given)	-3%	7.1µM*	34%	-27%	0%	-2%
CS(=O)(=O)N1CCC[C@@]2(CCN(c3ccccn3)C2)C1	.	.	.	.	-1%	.
COc1ccc(N2CC(NC(=O)COc3ccc(F)cc3)CC2=O)cc1OC (stereo not given)	.	-6%	.	.	2%	-2%
CCN1CC2([N+](=O)[O-])C=CC(=O)C([N+](=O)[O-])(C1)C2CC(=O)c1ccccc1 (stereo not given)	-4%	13µM*	-27%	-15%	3%	2%
COc1cccc(N2CCN(C(=O)c3c4c(nc5ccccc35)C(=O)N(C3CCCCC3)C4)CC2)c1	.	4%	.	.	-1%	-3%
CCS(=O)(=O)c1ccccc1C(=O)N(Cc1cccnc1)c1nc2cc(C)c(C)cc2s1	.	8%	.	.	4%	-3%
Cc1nnc(SC2CC(=O)N(c3ccccc3)C2=O)s1 (stereo not given)	-94%	2.5µM*	-8%	40µM*	-6%	3%
O=c1cnn(Cc2ccc(F)cc2)c2ccccc12	0%	9%	0%	4%	0%	-4%
COc1cc(OC)c(OC)cc1/C=N/n1c(-c2n[nH]c3c2CCC3)n[nH]c1=S	0%	10%	-17%	20%	2.5µM*	1%
Cc1ccccc1OCc1ccc(-c2nc(C#N)c(NCc3cccnc3)o2)o1	.	3%	.	.	-2%	3%
COC(=O)c1scc(-c2ccc(C)cc2)c1S(=O)(=O)Nc1cccc(C(F)(F)F)c1	.	-5%	.	.	-26%	-3%
O=C1CC(N2CCN(c3ccccc3)CC2)C(=O)N1c1cccc(Br)c1 (stereo not given)	-23%	-36%	27%	?	-3%	5%
Oc1ccc(Cn2ccnc2)c2cccnc12	2%	22µM*	-2%	3%	2%	3%
COc1ccc(-n2nc3cc(N)c(Br)cc3n2)cc1	0%	4%	-29%	-4%	-17%	?
COc1ccc(NC(=O)/C(Cl)=C(/Cl)S(=O)Cc2ccccc2)cn1 (stereo not given)	-53%	0.32µM*	-7%	45µM*	-5%	-6%
COc1ccccc1N(CC1CO1)S(=O)(=O)c1ccccc1 (stereo not given)	1%	2%	-6%	14%	-9%	?
COc1cc(/C=C/C(=O)CC(=O)/C=C/c2ccc(O)c(OC)c2)ccc1O	-70%	?	-22%	11%	7%	-9%
C#CCNC(=O)C1=C[C@H](c2ccc3c(c2)OCO3)[C@@H](CCCO)[C@H](OCC)O1	-2%	45µM*	20%	13%	1%	9%
COc1ccc([C@]23Cc4cc(OC)c(OC)cc4C(O2)C2=C(CCCC2=O)O3)cc1	?	3.5µM*	239%[11.4 µM]	.	.	-8%[22.9 µM]
SMILES	SARS PLP yeast	Sm TGR block	AmpC inh no detg	RE007 growth inh	TbPYK inhibitor	AmpC detergent
CN(Cc1ccccc1)C(=O)Cn1ncc2c3ccccc3n(Cc3cccc(Cl)c3)c2c1=O	.	2%	.	.	-2%	16%
COc1ccc(CS(=O)(=O)/C(Cl)=C(/Cl)C(=O)Nc2ccc(OC)nc2)cc1	-22%	10µM*	-6%	?	0%	-14%
COc1ccccc1NS(=O)(=O)c1ccc(C(=O)N2CCCC(C(F)(F)F)C2)cc1 (stereo not given)	-7%	-24%	47%	4%	3%	0%
COC(=O)c1ccc([C@H]2Nc3ccc(S(=O)(=O)Nc4ccc(F)cc4)cc3[C@H]3C=CC[C@H]32)cc1	.	32µM*	.	.	-9%	-7%
O=C(O)/C=C/C(=O)c1ccc2c(c1)CCc1ccccc1-2	-1%	0.56µM*	-34%	?	35µM*	-6%
CCN1C(=O)C(=C/C=C/c2ccco2)C(=O)N(CC)C1=S	?	8.9µM*	-47%	-17%	-17%	-12%
CC(=O)OCCCNc1cc(Sc2nc3ccccc3s2)c2nonc2c1[N+](=O)[O-]	-24%	0.1µM*	-20%	-4%	1%	-13%
O=C(NCc1ccc(F)cc1)C(=O)NCC(c1cccs1)S(=O)(=O)c1cccs1 (stereo not given)	.	25µM*	.	.	0%	1%
O=C(CSc1ccc(-c2ccc(F)cc2)nn1)NCc1ccco1	0%	-2%	-25%	-4%	-1%	-3%
O=C(/C=C/c1cccc([N+](=O)[O-])c1)N1CCOCC1	-11%	-7%	-16%	-11%	-4%	?
CCc1nn(CC(=O)NCc2cccc(OC)c2)c(=O)c2cc3cc(F)ccc3n12	.	-1%	.	.	1%	-4%
Cc1ccccc1NC(=O)CC1SC(=O)N(c2ccccc2)C1=O (stereo not given)	-14%	5µM*	-22%	?	-1%	3%
O=C(COc1cccc2c1CCN(Cc1ccccc1F)C2=O)N1CCCCC1	-6%	89µM*	25%	38%	2%	?
CC1CCN(Cc2nc(Cl)c3c4c(sc3n2)CCC4)CC1	0%	16µM*	-30%	-15%	5%	0%
CCOc1ccc(C2C=C(c3ccccc3)Nc3ncnn32)cc1 (stereo not given)	-1%	79µM*	-21%	.	.	-9%
O=C(c1ccccc1)N1N=C(c2ccco2)CC1c1cccs1 (stereo not given)	-1%	35µM*	-24%	-12%	-6%	-2%
Cc1nn(C)c2c1c(-c1ccccc1)cc(=O)n2Cc1c(F)cccc1Cl	.	11%	.	.	0%	18%
Cc1cccc(NC(=O)/C(C#N)=C/c2ccco2)c1	.	-1%	.	.	1%	3%
